High-throughput results (PubChem)
A selection: hits, their analogues and other compounds. The true share with any hit is near 12%.
Pf growth 48h = P. falciparum growth inhibition at 48 hours (one generation). P. falciparum luciferase growth in erythrocytes, 48 h. Potency, µM (series often up to 28.7 µM), most hits filed as inhibitors. 310,000 tested, 5.9% active
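Growth was read as firefly luciferase luminescence after a 48 h, 37 C, 5% CO2 exposure of compounds to reporter-bearing P. falciparum cultures (0.1% parasitemia, 2% hematocrit final) in Albumax-supplemented RPMI 1640.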
SARS PLpro yeast = SARS-CoV PLP inhibition in yeast; S. cerevisiae expressing SARS-CoV PLpro, growth rescue; Potency, µM (highest dose often 32.9 µM), hits mostly activators; 330,000 tested, 0.19% active; calls by dose curve; further: nearly all actives have a fitted effect of over 55% in size
Sm TGR inh = S. mansoni TGR enzyme inhibition. Q962Y6. purified TGR, DTNB reduction, TNB absorbance 405 nm. Potency, µM (doses to about 114 µM), usual class: inhibitors. 360,000 tested, 3% active; further: nearly all actives have a fitted effect of over 60% in size
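Kinetic colorimetric format: TGR-catalysed, NADPH-driven DTNB reduction monitored via TNB absorbance. Enzyme dispensed at 20 nM; compound exposure 15 min at room temperature before reaction start.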
Pf growth 96h = inhibits malaria parasite growth, 96 h; P. falciparum luciferase reporter growth, 96 h; Potency, µM (highest dose often 28.7 µM), hits mostly inhibitors; 320,000 tested, 6.9% active; AID 504834
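Cell-based qHTS: luciferase-tagged P. falciparum in erythrocytes (2% hematocrit, 0.05% parasitemia final) incubated with compounds for 96 hours, 37 C, 5% CO2; luciferase detection reagent then added and luminescence measured.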
AmpC no deterg = AmpC beta-lactamase inhibition without detergent; P00811; AmpC nitrocefin hydrolysis, absorbance 480 nm, 0.0001% Triton; Potency, µM (series often up to 57.1 µM), actives largely listed as inhibitors; 330,000 tested, 0.52% active; AID 485341; further: nearly all actives have a fitted effect of over 20% in size
Target sequence (P00811 whole entry, looked up): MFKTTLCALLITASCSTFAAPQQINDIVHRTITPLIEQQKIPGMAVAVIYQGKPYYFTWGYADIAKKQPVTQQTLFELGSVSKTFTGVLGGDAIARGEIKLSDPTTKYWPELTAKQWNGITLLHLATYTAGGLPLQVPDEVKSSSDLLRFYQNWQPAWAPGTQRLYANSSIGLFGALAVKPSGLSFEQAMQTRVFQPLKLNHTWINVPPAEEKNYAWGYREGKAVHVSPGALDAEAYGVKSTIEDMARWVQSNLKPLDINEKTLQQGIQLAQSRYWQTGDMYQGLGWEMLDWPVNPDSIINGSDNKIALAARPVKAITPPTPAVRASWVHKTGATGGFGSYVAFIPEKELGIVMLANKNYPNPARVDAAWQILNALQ
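AmpC (5.3 nM in the dispensed reagent) in 20 mM phosphate pH 7.0 with 0.01% (detergent screen) or 0.0001% Triton X-100 was preincubated with compounds for 15 min at room temperature. Nitrocefin was then added from an 800 uM solution, and hydrolysis was followed at 480 nm.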
AmpC detergent = blocks E. coli AmpC beta-lactamase in detergent assay | P00811 | AmpC hydrolysis of nitrocefin, absorbance 480 nm, 0.01% Triton | Potency, µM (titrated, usually from 114 µM), actives largely listed as inhibitors | 370,000 tested, 0.041% active; further: nearly all actives have a fitted effect of over 25% in size
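20 mM phosphate pH 7.0 + 0.01% (detergent screen) or 0.0001% Triton X-100; 5.3 nM AmpC reagent; cpd preinc 15 min RT; nitrocefin (800 uM stock) to start; A480 q20 s × 4 min; Activity was normalised to no-enzyme and no-compound control wells.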
Hits are given with their value; 0 = inactive; ? = inconclusive; - = not tested or not shown; [ ] = dose if it differs, or a comment. Unless noted, the call rests on the fitted dose curve; in most records, active means well fitted curve in the direction sought with a large enough effect; inconclusive means small, poorly fitted or top-dose-only effect, or another doubt; inactive means no such curve, though single readings can be large; an effect the other way counts as inactive or inconclusive.

SMILES | Pf growth 48h | SARS PLpro yeast | Sm TGR inh | Pf growth 96h | AmpC no deterg | AmpC detergent
Cc1ccc(S(=O)(=O)Nc2ccsc2C#N)cc1 | 0 | 0 | 0 | 0 | 0 | 0
COc1cc(-c2ccc(N)c(OC)c2)ccc1N | 0 | 0 | 0 | 0 | 0 | 0
CCN1CCCC1CN(Cc1cc2ccc(C)cc2[nH]c1=O)C(=S)Nc1cccc(OC)c1 (configuration not stated) | 10µM | 0 | 0 | 0 | 0 | ?
CCn1cc(CN2CCN(C)C(CCO)C2)c2ccccc21 (configuration not stated) | 0 | 0 | 0 | 13µM | 0 | 0
Cc1ccccc1/C=C/c1cc[n+](C)cc1 | 5.22µM | 0 | 0 | ? | 0 | 0
Cc1ccccc1-c1nn(-c2ccc(F)cc2F)cc1CNCC(C)O (configuration not stated) | ? | 0 | ? | 0 | 0 | 0
Nc1c(C(=O)Nc2ccc(Br)cc2)sc2nc(-c3ccco3)ccc12 | 0 | 0 | 0.79µM | 0 | 0 | 0
N#CCSc1nc2ccccc2c2nc3ccccc3n12 | ? | 0 | 0 | 7.4µM | 0 | 0
O=C(CSc1c(F)c(F)cc(F)c1F)Nc1ccc(C2SCCS2)cc1 | 0 | 0 | 0 | 0 | 0 | 0
CN(C)CCCNC(=O)c1ccccn1 | - | 0 | 0 | 0 | 0 | 0
COc1ccc(C(=O)c2cc([N+](=O)[O-])ccc2N2CCCC2)cc1 | 0 | 0 | 0 | 0 | 0 | 0
Cc1ccc(S(=O)(=O)N2c3ccccc3OCC2C(C)(C)C)cc1 (configuration not stated) | 9.3µM | 0 | 0 | ? | 0 | 0
O=C(CCc1nc(-c2cccs2)no1)Nc1ccccc1[N+](=O)[O-] | - | - | 0 | - | - | 0
COc1ccc(N(CC(=O)NCCSCc2ccccc2C)S(=O)(=O)c2ccccc2)cc1 | ? | ? | 0 | 5.22µM | 0 | 0
COC(=O)c1ccccc1NC(=O)c1onc(C)c1Cl | 0 | 0 | 0 | 5.2µM | 0 | 0
CCCSc1nc2sc3c(c2c(=O)[nH]1)CCN(Cc1ccccc1)C3 | ? | - | 0 | 4.1µM | - | 0
Cc1ccc(Sc2cc(C(=O)NCCCN(C)C)c3ccccc3n2)cc1 | 0[0.00184 µM] | 0 | 39.8µM | ? | 0 | 0
O=C1c2[nH]nc(-c3ccccc3O)c2C(c2ccc(Cl)cc2)N1Cc1ccco1 (configuration not stated) | - | - | 0 | - | - | 0
COC(=O)c1ccc2nc(NC(=O)CN3C(=O)CCC3=O)sc2c1 | 0 | 0 | 0 | 0.83µM | 0 | ?
COc1ccccc1C1CC(c2ccccc2)=NN1C(=S)Nc1ccccc1 (configuration not stated) | 3.3µM | 0 | 0 | ? | 0 | 0
COc1cc2[nH]c(C(=O)N3CCN(C)CC3)cc2c(OC)c1OC | - | 0 | 0 | 0 | 0 | 0
COc1ccccc1OCC(=O)Nc1cc(S(=O)(=O)N2CCCCC2)ccc1N1CCCCC1 | 5.2µM | 0 | 0 | 2.1µM | 0 | 0
COc1ccc(-n2cc(CNCCc3nc(C)cc(C)n3)c(-c3ccccc3Cl)n2)cc1 | 12µM | 0 | ? | ? | 0 | 0
Cc1ccc2c(c1)C1CN(C)CCC1N2C(=O)c1ccco1 (configuration not stated) | 0 | 0 | 0 | - | 0 | 0
CC(C)CC1Nc2ncnc(N3CCCCC3)c2N(Cc2ccc(Br)cc2)C1=O (configuration not stated) | ? | 0 | 0 | ? | 0 | ?
SMILES | Pf growth 48h | SARS PLpro yeast | Sm TGR inh | Pf growth 96h | AmpC no deterg | AmpC detergent
CC1Sc2n(c3ccccc3[n+]2C)N=C1c1ccccc1 (configuration not stated) | 0.928µM | 0 | 0 | 0 | 0 | 0
CCc1ccc(S(=O)(=O)/N=C2/C=C(Sc3ncn[nH]3)C(=O)c3ccccc32)cc1 | 2.9µM | 0 | 0.32µM | 4.1µM | 20µM | 0
CCC(=O)c1c[nH]c(C(=O)NCCc2ccccn2)c1 | 0 | 0 | 0 | 0 | 0 | 0
COCCn1c(SCCCC(=O)c2ccc(Br)cc2)nnc1-c1ccncc1 | - | 0 | 0 | 13µM | 0 | ?
CC(=O)Nc1ccc(N2Cc3ccccc3C2)cc1 | 0 | 0 | 13µM | ? | 0 | ?
COc1ccc(-n2nc(C(=O)NCC(=O)NC3CCCC(C)C3C)c3ccccc3c2=O)c(OC)c1 (configuration not stated) | ? | 0 | 0 | 5.9µM | 0 | ?
Cc1cc2c(c(=O)n1Cc1ccco1)C(c1cccnc1)C(C#N)=C(N)O2 (configuration not stated) | 0 | 0 | ? | 9.3µM | 0 | 0
C/C(O)=C\c1nc2ccccc2oc1=O | ? | 0 | 0 | ? | 0 | 0
Clc1cccc(N/N=C/c2ccncc2)c1 | 2.6µM | 0 | 0 | 0 | 0 | 0
CC(C)(C)C(=O)Nc1sc2c(c1C#N)CCC2 | 0 | 0 | 0 | 0 | 0 | 0
CCOc1cc(CNCCc2ccc(S(N)(=O)=O)cc2)ccc1OCc1ccccc1 | ? | 0 | 0 | ? | 0 | 0
Cc1ccc(NC(=O)/C=C/c2ccc([N+](=O)[O-])s2)c(C)c1 | 10µM | 0 | 0 | 3.3µM | 0 | 0
Cc1ccc(NC(=S)N2CCN(S(=O)(=O)c3ccc(C)cc3)CC2)cc1 | ? | 0 | 0 | ? | 0 | 0
CCC1CN(C(=O)N2CCC(C(=O)NCc3ccccc3OC)CC2)c2ccccc2O1 (configuration not stated) | ? | 0 | 0 | 13.1µM | 0 | 0
CCc1ccc(S(=O)(=O)/N=C2\C=CC(=O)c3ccccc32)cc1 | 2.3µM | 0 | 8.9µM | ? | 16µM | 0
Cc1nn(C)c(C)c1CS(=O)(=O)c1ccccc1 | 0 | 0 | 22.4µM | 0 | 0 | 0
Cc1cccc(NC(c2ccccc2C)c2ccc3ccc(C)nc3c2O)n1 (configuration not stated) | - | - | 3.5µM | - | - | 0
CCOC(CN1CCN(CC(C)C(=O)c2ccccc2)CC1)c1ccccc1 (configuration not stated) | 0 | - | - | ? | - | -
Cc1ccc(OCCCC(=O)NCc2ccco2)c(C)c1 | 4.1µM | 0 | 0 | 0 | 0[2.29 µM] | 0
COc1ccc(CN2C(=O)C(Cc3ccccc3)Nc3ncnc(N4CCc5ccccc5C4)c32)cc1 (configuration not stated) | 7.4µM | 0 | ? | 5.2µM | 0 | 0
COc1ccc(-c2cc(C(=O)OCC(=O)N3CCCC3)c3ccccc3n2)cc1 | 0 | 0 | 0 | - | 0 | 0
CN(C)/C=C1/Sc2ccccc2C1=O | 0 | 0 | 0 | - | 0 | ?
